According to PubChem BioAssay (NCI):
The panel holds about 79,000 compounds, 15% with a hit somewhere; the sample as a whole holds those more often. Calls of active or inactive are those of the source. Cut-off read from the data, not from the text of the source: active = growth inhibition above about 70%; inactive = the rest.

Columns and labels:
[1] = NCI Yeast Anticancer Drug Screen. Data for the rad52 strain (AID 147);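 note: 0% = growth of vehicle-treated control cultures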; conditions: S. cerevisiae rad52 mutant growth inhibition, hits give high values
Outline: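 Screen used a yeast mutant impaired in DNA repair. After compound exposure, growth was measured. Values reflect inhibition compared with vehicle-treated cells.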

[2] = NCI Yeast Anticancer Drug Screen. Data for the wt1 strain (AID 149);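 note: 0% = growth of vehicle-treated wt1 cultures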; conditions: S. cerevisiae wt1 strain (SPY 50644) growth inhibition, hits give high values
Outline: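 Growth inhibition read against vehicle controls after compound exposure of the wt1 yeast strain.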

[3] = NCI Yeast Anticancer Drug Screen. Data for the rad50EPP+ strain (AID 151);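 note: 0% = growth of vehicle-treated control cultures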; conditions: S. cerevisiae rad50 mutant strain, hits give high values
Outline: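 Exposing the rad50EPP+ strain to each compound, growth was compared with vehicle-only cultures to give inhibition.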

[4] = NCI Yeast Anticancer Drug Screen. Data for the mgt1 strain (AID 153); conditions: S. cerevisiae mgt1 mutant growth inhibition, hits give high values
Outline: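 Genetically defined yeast (mgt1) treated with compound; inhibition of growth expressed against vehicle-treated controls.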

[5] = NCI Yeast Anticancer Drug Screen. Data for the rad50 strain (AID 155);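 note: 0% = growth of vehicle-only cultures of the same strain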; conditions: S. cerevisiae rad50 strain growth inhibition, hits give high values
Outline: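 Readout: growth inhibition relative to vehicle-treated cultures. Compound exposure was carried out in a genetically defined yeast strain deficient in DNA damage repair.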

[6] = NCI Yeast Anticancer Drug Screen. Data for the mec2-1 strain (AID 157); conditions: S. cerevisiae mec2-1 strain, hits give high values
Outline: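 Readout is yeast growth inhibition, normalised to vehicle-treated controls, in the mec2-1 strain exposed to compound.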

[7] = NCI Yeast Anticancer Drug Screen. Data for the rad14 strain (AID 159);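 note: 0% = growth of vehicle-treated control cultures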; conditions: S. cerevisiae rad14 strain growth inhibition, hits give high values
Outline: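 Growth inhibition vs vehicle controls; genetically altered yeast strain (DNA damage repair defect) treated with test compounds.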

[8] = NCI Yeast Anticancer Drug Screen. Data for the sgs1 mgt1 strain (AID 161);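 note: 0% = growth of cultures given vehicle only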; conditions: S. cerevisiae sgs1 mgt1 strain, hits give high values
Outline: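 Yeast cells carrying a defined DNA-repair defect were exposed to test compounds. Growth inhibition was measured relative to vehicle-treated controls.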

[9] = NCI Yeast Anticancer Drug Screen. Data for the CLN2oe strain (AID 163);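 note: 0% = growth of vehicle-only control cultures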; conditions: S. cerevisiae CLN2oe strain, hits give high values
Outline: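 Values reflect how much compound exposure reduced yeast growth, referenced to vehicle-exposed cells. Assay organism is a strain with a defined genetic change affecting cell-cycle control.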

[10] = NCI Yeast Anticancer Drug Screen. Data for the cln2 rad14 strain (AID 165);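 note: 0% = growth equal to vehicle treated cultures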; conditions: S. cerevisiae cln2 rad14 strain, hits give high values
Outline: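 Relative to vehicle controls, growth inhibition of compound-treated cln2 rad14 yeast was recorded.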

[11] = NCI Yeast Anticancer Drug Screen. Data for the bub3 strain (AID 167); conditions: S. cerevisiae bub3 mutant strain, hits give high values
Outline: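 Readout: yeast growth inhibition, expressed relative to vehicle-only wells. The test organism is a mutant strain from a panel with lesions in DNA repair or checkpoint genes.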

[12] = NCI Yeast Anticancer Drug Screen. Data for the mlh1 strain (AID 171);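 note: 0% = growth of vehicle-treated control cultures of the same strain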; conditions: S. cerevisiae mlh1 strain growth inhibition, hits give high values
Outline: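 Steps: expose the defined-mutant yeast strain to compound; expose a parallel culture to vehicle; measure growth; express compound effect as inhibition relative to the vehicle culture.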

[13] = NCI Yeast Anticancer Drug Screen. Data for the sgs1 strain (AID 173);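 note: 0% = growth of vehicle-only control cultures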; conditions: S. cerevisiae sgs1 mutant, hits give high values
Outline: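 Treat defined-mutant yeast with compound; measure growth; calculate inhibition relative to vehicle-treated cells.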

[14] = NCI Yeast Anticancer Drug Screen. Data for the mlh1 rad18 strain (AID 175); conditions: S. cerevisiae mlh1 rad18 strain growth inhibition, hits give high values
Outline: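 Test agents were incubated with a yeast strain of defined genotype (DNA damage repair defect). Inhibition of growth was derived by comparison with vehicle-exposed cultures.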

[15] = NCI Yeast Anticancer Drug Screen. Data for the rad18 strain (AID 177); conditions: S. cerevisiae rad18 mutant growth inhibition, hits give high values
Outline: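 A genetically defined yeast mutant impaired in DNA damage repair was treated with test compounds, then its growth was measured against cultures receiving vehicle alone.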

[16] = at 5.0 µM (retest, dose inferred, filed as 0.5)
[17] = at 50.0 µM (retest, dose inferred, filed as 5.0)

Measured: growth inhibition

O=c1oc2ccccc2c(O)c1C(c1ccc2ccccc2c1)c1c(O)c2ccccc2oc1=O
inactive: [1]; at 1.2 µM -8% | [1]; at 3.7 µM 12% | [1]; at 11.0 µM 21% | [1]; at 33.0 µM 64% | [2]; at 1.2 µM -10% | [2]; at 3.7 µM 4% | [2]; at 11.0 µM 1% | [2]; at 33.0 µM 50% | [3]; at 1.2 µM 6% | [3]; at 3.7 µM 41% | [3]; at 11.0 µM 51% | [3]; at 33.0 µM 50% | [3]; at 100.0 µM 46% | [4]; at 1.2 µM 17% | [4]; at 3.7 µM 17% | [4]; at 11.0 µM 33% | [5]; at 1.2 µM 12% | [5]; at 3.7 µM 10% | [5]; [16] 47% | [5]; at 11.0 µM 17% | [5]; at 33.0 µM 58% | [6]; at 1.2 µM 10% | [6]; at 3.7 µM 15% | [6]; [16] 17% | [6]; at 11.0 µM 31% | [7]; at 1.2 µM 12% | [7]; at 3.7 µM 21% | [7]; at 11.0 µM 26% | [7]; at 33.0 µM 66% | [8]; [16] -24% | [8]; at 50.0 µM 46.1% | [9]; at 1.2 µM 7% | [9]; at 3.7 µM 21% | [9]; at 11.0 µM 27% | [10]; [16] 19% | [10]; at 50.0 µM 40.2% | [11]; at 1.2 µM 8% | [11]; at 3.7 µM -8% | [11]; [16] 10% | [11]; at 11.0 µM 22% | [11]; at 33.0 µM 55% | [11]; at 50.0 µM 28.4% | [12]; at 1.2 µM -1% | [12]; at 3.7 µM 20% | [12]; at 11.0 µM 33% | [13]; at 1.2 µM 27% | [13]; at 3.7 µM 30% | [13]; at 11.0 µM 36% | [14]; [16] 12% | [14]; [17] 40% | [15]; at 1.2 µM 10% | [15]; at 3.7 µM 7% | [15]; at 11.0 µM 33% | [15]; at 33.0 µM 55%
active: [1]; at 100.0 µM 97% | [2]; at 100.0 µM 98% | [4]; at 33.0 µM 83% | [4]; at 100.0 µM 98% | [5]; [17] 93% | [5]; at 50.0 µM 73.7% | [5]; at 100.0 µM 97% | [6]; at 33.0 µM 76% | [6]; [17] 78% | [6]; at 50.0 µM 86.5% | [6]; at 100.0 µM 98% | [7]; at 100.0 µM 99% | [8]; [17] 92% | [9]; at 33.0 µM 78% | [9]; at 100.0 µM 97% | [10]; [17] 96% | [11]; [17] 93% | [11]; at 100.0 µM 97% | [12]; at 33.0 µM 75% | [12]; at 100.0 µM 99% | [13]; at 33.0 µM 73% | [13]; at 100.0 µM 98% | [14]; at 50.0 µM 80% | [15]; at 100.0 µM 98%

[O-][n+]1c2cccc(O)c2[n+]([O-])c2cccc(O)c21
active: [1]; at 11.0 µM 89% | [1]; at 33.0 µM 93% | [1]; at 100.0 µM 95% | [3]; at 11.0 µM 89% | [3]; at 33.0 µM 94% | [3]; at 100.0 µM 96% | [5]; at 11.0 µM 85% | [5]; at 33.0 µM 92% | [5]; [17] 95% | [5]; at 50.0 µM 86.4% | [5]; at 100.0 µM 95% | [6]; [17] 80% | [8]; [17] 81% | [10]; [17] 94% | [10]; at 50.0 µM 82.8% | [11]; [17] 72% | [14]; [17] 94% | [15]; at 3.7 µM 75% | [15]; at 11.0 µM 92% | [15]; at 33.0 µM 94% | [15]; at 100.0 µM 94%
inactive: [1]; at 1.2 µM 23% | [1]; at 3.7 µM 57% | [2]; at 1.2 µM 2% | [2]; at 3.7 µM 2% | [2]; at 11.0 µM 7% | [2]; at 33.0 µM 10% | [2]; at 100.0 µM 15% | [3]; at 1.2 µM 25% | [3]; at 3.7 µM 63% | [4]; at 1.2 µM 3% | [4]; at 3.7 µM 10% | [4]; at 11.0 µM 8% | [4]; at 33.0 µM 2% | [4]; at 100.0 µM 18% | [5]; at 1.2 µM 24% | [5]; at 3.7 µM 55% | [5]; [16] 15% | [6]; at 1.2 µM 3% | [6]; at 3.7 µM 9% | [6]; [16] 15% | [6]; at 11.0 µM 18% | [6]; at 33.0 µM 26% | [6]; at 50.0 µM 35.8% | [6]; at 100.0 µM 46% | [7]; at 1.2 µM 2% | [7]; at 3.7 µM 23% | [7]; at 11.0 µM 12% | [7]; at 33.0 µM 20% | [7]; at 100.0 µM 38% | [8]; [16] 6% | [8]; at 50.0 µM 35% | [9]; at 1.2 µM 0% | [9]; at 3.7 µM 0% | [9]; at 11.0 µM 3% | [9]; at 33.0 µM 11% | [9]; at 100.0 µM 11% | [10]; [16] 65% | [11]; at 1.2 µM 4% | [11]; at 3.7 µM 3% | [11]; [16] 0% | [11]; at 11.0 µM 0% | [11]; at 33.0 µM 3% | [11]; at 50.0 µM 42.8% | [11]; at 100.0 µM 1% | [12]; at 1.2 µM 3% | [12]; at 3.7 µM 0% | [12]; at 11.0 µM 11% | [12]; at 33.0 µM 18% | [12]; at 100.0 µM 44% | [13]; at 1.2 µM 6% | [13]; at 3.7 µM 14% | [13]; at 11.0 µM 31% | [13]; at 33.0 µM 46% | [13]; at 100.0 µM 66% | [14]; [16] -7% | [14]; at 50.0 µM 57.2% | [15]; at 1.2 µM 31%

C[C@]12CC[C@H](O)CC1=CC[C@@H]1[C@@H]2CC[C@]2(C)C(=O)CC[C@@H]12
inactive: [1]; at 1.2 µM -54% | [1]; at 3.7 µM -47% | [1]; at 11.0 µM -46% | [1]; at 33.0 µM 69% | [2]; at 1.2 µM -44% | [2]; at 3.7 µM -65% | [2]; at 11.0 µM -70% | [2]; at 33.0 µM 50% | [3]; at 1.2 µM -64% | [3]; at 3.7 µM 4% | [3]; at 11.0 µM 0% | [3]; at 33.0 µM 36% | [3]; at 100.0 µM 65% | [4]; at 1.2 µM -65% | [4]; at 3.7 µM -68% | [4]; at 11.0 µM -62% | [4]; at 33.0 µM 52% | [5]; at 1.2 µM -73% | [5]; at 3.7 µM -41% | [5]; [16] 58% | [5]; at 11.0 µM -57% | [6]; at 1.2 µM -94% | [6]; at 3.7 µM -71%
active: [1]; at 100.0 µM 90% | [2]; at 100.0 µM 87% | [4]; at 100.0 µM 96% | [5]; at 33.0 µM 78% | [5]; [17] 98% | [5]; at 50.0 µM 88.5% | [5]; at 100.0 µM 91%
